# Screening results from PubChem.
# 12-LOX inh: Primary qHTS assay for inhibitors of human arachidonate 12S-lipoxygenase (ALOX12): Round 2. Polyunsaturated fatty acid lipoxygenase ALOX12 (Homo sapiens), P18054. purified 12hLO, xylenol orange hydroperoxide absorbance. Potency, µM (highest dose often 108 µM), for the others: at the top dose activity change, negative = inhibition, usual class: inhibitors. actives 1.1% (n = 580,000); further: potency means the concentration at half of the fitted maximal effect
# Target sequence (P18054 whole entry, looked up): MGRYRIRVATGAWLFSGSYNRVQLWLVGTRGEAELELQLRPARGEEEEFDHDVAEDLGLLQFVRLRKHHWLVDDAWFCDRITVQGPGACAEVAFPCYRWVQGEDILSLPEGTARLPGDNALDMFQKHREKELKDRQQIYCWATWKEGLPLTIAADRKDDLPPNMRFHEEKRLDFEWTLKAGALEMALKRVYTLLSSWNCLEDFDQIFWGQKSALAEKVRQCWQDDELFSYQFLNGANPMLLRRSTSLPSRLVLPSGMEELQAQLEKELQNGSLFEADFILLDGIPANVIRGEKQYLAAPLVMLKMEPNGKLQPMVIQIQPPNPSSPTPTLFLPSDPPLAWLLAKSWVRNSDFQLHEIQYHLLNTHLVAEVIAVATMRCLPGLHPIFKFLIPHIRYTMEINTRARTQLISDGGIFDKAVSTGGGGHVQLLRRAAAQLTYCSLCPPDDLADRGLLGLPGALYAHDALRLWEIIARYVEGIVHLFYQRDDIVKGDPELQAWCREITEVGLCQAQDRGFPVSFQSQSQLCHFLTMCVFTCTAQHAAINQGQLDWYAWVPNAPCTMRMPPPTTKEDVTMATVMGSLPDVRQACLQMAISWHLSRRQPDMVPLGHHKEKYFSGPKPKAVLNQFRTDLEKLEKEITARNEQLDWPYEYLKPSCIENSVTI
#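 Purified human 12hLO (150 nM final) in 25 mM Hepes, 0.01% Triton X-100, pH 7.0 was preincubated 15 min at room temperature with compound. Then 40 uM arachidonic acid was added, 30 min. Hydroperoxide was read by Fe-XO absorbance ratio 573/405 nm.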
# HT1080NT lethal: qHTS for induction of synthetic lethality in tumor cells producing 2HG: qHTS for the HT-1080-NT fibrosarcoma cell line; AID 686970, 2013; HT-1080-NT fibrosarcoma viability, CellTiter-Glo ATP luminescence, 48 h; actives 1.6% (n = 360,000); Potency, µM (highest dose often 46.1 µM), without a hit: at the highest dose activity, negative = less viability, hits mostly cytotoxic;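 further: NT is the 2HG producing partner of a matched IDH1 knockdown line; potency means the concentration at half of the fitted maximal effect; 0% = DMSO-treated cells and -100% = media-only wells without cells; nearly all actives have a fitted effect of over 55% in size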
#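 Read-out is CellTiter-Glo luminescence after 10 minutes at room temperature, following 48 hours' compound treatment of HT-1080-NT cells (750 cells/well, RPMI, 5% FBS, 37 degrees C).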
# IL-1B inflam inh: qHTS for Inhibitors of Inflammasome Signaling: IL-1-beta AlphaLISA Primary Screen | activity change, % at 57.5 µM | THP-1 LPS/ATP IL-1B secretion, AlphaLISA, 16 h; hits give low values | AID 743279, 2014 | actives 4.7% (n = 360,000); in the data active means activity change below about -50%; inconclusive means mostly about -30% to -49%
#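 THP-1 cells pretreated 1 hr with compounds (up to 57.5 uM final), then stimulated with LPS (250 ng/mL final) plus ATP (1.25 mM final); secreted IL-1B measured by AlphaLISA after 16 hr, decreased signal indicating inhibition.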
# DT40 TDP1 CPT: qHTS for Inhibitors of human tyrosyl-DNA phosphodiesterase 1 (TDP1): qHTS in cells in presence of CPT. Potency, µM (series often up to 46.2 µM), for inactives: at the highest dose activity change, negative = growth inhibition, usual class: inhibitors. actives 12% (n = 420,000). chicken DT40 Tdp1-/-;hTDP1 cells + 20 nM CPT, ATP luminescence, 48 h. AID 686979, 2013; further: potency means the concentration at half of the fitted maximal effect; nearly all actives have a fitted effect of over 55% in size
#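 Chicken DT40 Tdp1-/- cells complemented with human TDP1, 400 cells/well, exposed to compounds plus 20 nM camptothecin for at least 48 h at 37 C; viability read as ATP content by CellTiter-Glo luminescence.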
# TDP1 cell noCPT: qHTS for Inhibitors of human tyrosyl-DNA phosphodiesterase 1 (TDP1): qHTS in cells in absence of CPT; DT40 Tdp1-/- hTDP1 cells, no CPT, ATP luminescence, 48 h; Potency, µM (doses to about 46.2 µM), inactives show at the top dose activity change, negative = growth inhibition, usual class: inhibitors; actives 15% (n = 420,000); AID 686978, 2013; further: potency means the concentration at half of the fitted maximal effect; nearly all actives have a fitted effect of over 55% in size
#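 A cellular qHTS used chicken DT40 cells lacking endogenous Tdp1 but carrying stably transfected human TDP1. Compounds were applied without camptothecin, and cell growth kinetics were judged by ATP-dependent luminescence after ≥48 hr.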
# HT1080 IDH1KD tx: qHTS for induction of synthetic lethality in tumor cells producing 2HG: qHTS for the HT-1080-IDH1KD cell line | Potency, µM (top dose mostly 46.1 µM), without a hit: top-dose activity, negative = toxicity, actives largely listed as cytotoxic | AID 686971, 2013 | actives 2% (n = 360,000) | HT-1080 IDH1 knockdown viability, ATP luminescence, 48 h;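 further: potency means the concentration at half of the fitted maximal effect; 0% = DMSO wells and -100% = cell-free medium wells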
#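 After a 2 h attachment period, IDH1KD HT-1080 cells took pin-transferred compound for 48 h at 37 °C; ATP-based luminescence after 10 min room-temperature reagent incubation reported viability.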
# An asterisk follows results filed as active; i = inactive; ? = inconclusive; / = no result shown; [ ] = remark or other dose. Only a selection was taken, and hits are over-represented in it overall. Unless noted, the call rests on the fitted dose curve; in most records, active means well fitted curve in the direction sought with a large enough effect; inconclusive means small, poorly fitted or top-dose-only effect, or another doubt; inactive means no such curve, though single readings can be large; an effect the other way counts as inactive or inconclusive. Unless noted, on the % scale 0 is the no-effect control and ±100 the full control effect.
SMILES,12-LOX inh,HT1080NT lethal,IL-1B inflam inh,DT40 TDP1 CPT,TDP1 cell noCPT,HT1080 IDH1KD tx
N#Cc1c(-c2ccccc2F)cc(C2CC2)nc1SCC(=O)c1cccs1,-16%,20%,i,18µM*,18µM*,1%
CCOC(=O)c1cc(-c2ccccc2)sc1NC(=O)COC(=O)c1cccc(S(N)(=O)=O)c1,0%,-21%,-11,?,10µM*,?
O=C1NC(=Nc2ccc(O)cc2)S/C1=C\C=C\c1ccco1,-23%,1.3µM*,98,0.82µM*,0.73µM*,1.5µM*
O=C(c1ccc(-n2cccn2)cc1)N1CCCC1c1ccc2c(c1)OCCCO2 (stereo unspecified),16%,/,/,/,/,/
COCC(=O)N1CCN(S(=O)(=O)c2ccccc2)C[C@@H]1C(=O)N[C@@H](Cc1ccc(OC)cc1)C(=O)OC,9%,/,/,/,/,/
O=C1CSC(=Nc2ccccc2Cl)N1,-14%,5%,3,-12%,-7%,0%
COCCOc1ccc(C(=O)N[C@@H]2CN(C(=O)Nc3ccccc3)CCC[C@H]2O)cc1,6%[176 µM],/,/,/,/,/
Cn1c2ccc(F)cc2c2nnc(SCCN3CCOCC3)nc21,?,-7%,8,1%,-16%,-4%
CN(C)c1ccc(/C=C/c2cc[n+](C)cc2)cc1,1µM*,-22%,0,6.5µM*,5.2µM*,?
CN1OC[C@@H]2CN(C(=O)CCc3ccccc3)[C@H](c3cccc(-c4ccccc4)c3)C[C@@H]21,?,-4%,0,26µM*,?,-3%
COc1ccc(-c2noc3c2-c2nc(-c4ccccc4C)sc2CC3)cc1,-12%,13µM*,53,?,?,?
CCC(C)c1ccc(S(=O)(=O)Nc2cccnc2)cc1 (stereo unspecified),?,-9%,34,?,29µM*,?
COc1ccc(-c2nc3ccc(C(=O)NCC(OC)OC)cc3nc2-c2ccc(OC)cc2)cc1,0%,-16%,-16,10µM*,8.2µM*,-15%
Cc1nnc2n(Cc3ccccc3)c(=O)c3c4c(sc3n12)COC(C)(C)C4,70%,-2%,-7,-12%,?,-2%
CN1c2cc(C(N)=O)ccc2C(=O)N2CCCC21 (stereo unspecified),17%,/,/,/,/,/
O=C(c1ccccc1F)N1CCC(Oc2ncccc2C(=O)N2CCCCC2)C1 (stereo unspecified),37%,/,/,/,/,/
Fc1ccccc1COc1ccc(Cl)cc1CNn1cnnc1,29%,/,/,/,/,/
CCCCOC(=O)c1ccc(Nc2nnc(-n3nc(C)cc3C)c3ccccc23)cc1,-17%,/,/,?,?,/
CC(NC(=O)c1ccc2c(c1)CCCC2)c1ccc(F)cc1F (stereo unspecified),40µM*,/,/,/,/,/
COc1nc(C(=O)N2CCN(CC(F)(F)F)CC2)cc2ccccc12,-2%,/,/,/,/,/
CN(C)CCCN(C(=O)c1ccco1)c1nc2cc3c(cc2s1)OCO3,-5%,?,?,3.7µM*,5.2µM*,?
CCOC(=O)NNc1ccccc1,?,4.1µM*,8,5%,0%,3.7µM*
CCN(CC)CCCNC(=O)c1cn(CC)c2ccc(S(=O)(=O)N3CCc4ccccc4C3)cc2c1=O,?,-4%,-19,?,29µM*,1%
COc1ccc2oc(=O)c(-c3ccc(OCC(=O)N4CCN(C(C)=O)CC4)cc3)cc2c1,29%,/,/,/,/,/
COc1cc([C@@H]2c3cc4c(cc3C(O[C@@H]3O[C@@H]5COC(c6cccs6)O[C@H]5[C@H](O)[C@H]3O)C3COC(=O)[C@@H]32)OCO4)cc(OC)c1O (stereo partly specified),/,/,/,0.012µM*,0.013µM*,/
SMILES,12-LOX inh,HT1080NT lethal,IL-1B inflam inh,DT40 TDP1 CPT,TDP1 cell noCPT,HT1080 IDH1KD tx
CC1CCN(CCCn2c(=S)[nH]c3c(sc4ccc([N+](=O)[O-])cc43)c2=O)CC1,?,-16%,10,?,-26%,-21%
COc1ccc2cc(C(=O)C3CCCN(C(=O)c4cccnc4)C3)ccc2c1 (stereo unspecified),-1%,2%,-30,?,?,3%
CCc1ccc(OCC(O)Cn2c(NCCN(CC)CC)nc3c2c(=O)[nH]c(=O)n3C)cc1 (stereo unspecified),-6%,/,/,/,/,/
CCCCNC(=O)c1cc(-c2ccc(OC)cc2)nc2n[nH]c(-c3cccc([N+](=O)[O-])c3)c12,5%,/,/,21µM*,18µM*,/
CCOc1ccc(-c2cn3c(n2)sc2cc(C(=O)NCCc4ccc(OC)cc4OC)ccc23)cc1,-3%,/,/,-21%,?,/
Cc1cc(=O)n(-c2ccccc2)n1C,?,0%,-66*,-11%,-7%,2%
O=C1CC(=O)CC(c2ccccc2)C1,-11%,11%,-10,-7%,1%,4%
COc1ccc(-c2cc(N3CCCC(NC(=O)c4ccc(N(C)C)cc4)C3)n[nH]2)cc1 (stereo unspecified),45%,/,/,/,/,/
C=CC(C)(CCC=C(C)C)OC=O (stereo unspecified),88%[176 µM],/,/,/,/,/
CC(=O)ON=C1C(c2c(O)[nH]c3cc(Br)ccc23)=Nc2ccccc21,-9%[57.4 µM],/,/,/,/,/
COC1C(=O)N(C2CCN(C(=O)c3sc(C)nc3C)CC2)C12CCOCC2 (stereo unspecified),48%,/,/,/,/,/
CCOc1ccc(-c2cn3c(n2)sc2cc(C(=O)NCCCN(CC)CC)ccc23)cc1,?,/,/,0.73µM*,0.82µM*,/
O=[N+]([O-])c1cc(C(F)(F)F)cc([N+](=O)[O-])c1NCCN1CCNCC1,-5%,-2%,11,21µM*,21µM*,-6%
COc1ccc(Nc2nccc3c(=O)cc(N4CCOCC4)oc23)cn1,25µM*,/,/,/,/,/
CC(C)CNc1oc(COc2ccc(F)cc2)nc1C#N,15%,/,/,/,/,/
Cc1cccc(N2C(=O)N(Cc3ccc(C(C)(C)C)cc3)c3ccccc3S2(=O)=O)c1,-14%,/,/,?,21µM*,/
